Source: PubChem
Hits are enriched below; roughly 10% of the tested compounds scored in any of these assays.
GPT2 inh = inhibitors of human GPT2 alanine aminotransferase | AID 1671188 | Recombinant GPT2, coupled pyruvate oxidase/HRP Amplex Red fluorescence | Q8TD30 | actives 0.25% (n = 100,000) | Potency, µM (series often up to 57.7 µM), inactives show at the top dose activity change, negative = inhibition, most hits filed as inhibitors; note: nearly all actives have a fitted effect of over 60% in size
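Recombinant GPT2 (10ng/uL) with 250uM a-KG and 2mM L-alanine, 30 min at room temperature, in HEPES pH 7.5 buffer. Pyruvate detected by pyruvate oxidase/HRP/Amplex Red fluorescence after 30 min in the dark; AOA (50uM) as positive control.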
3T3 cytotox = NIH 3T3 cell cytotoxicity; NIH 3T3 viability, CellTiter-Glo ATP luminescence, 48-72 h; Potency, µM (doses to about 96.7 µM), for inactives: at the highest dose activity change, negative = cytotoxicity, usual class: inhibitors; actives 4.3% (n = 94,000); AID 1345082; note: nearly all actives have a fitted effect of over 55% in size
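Mouse fibroblast NIH 3T3 cells, 400 per well, received compound via pintool and were incubated for 48 or 72 hr prior to CellTiter-Glo ATP luminescence measurement.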
Luciferase inh = inhibitors of firefly (Photinus pyralis) luciferase; P08659; purified P. pyralis luciferase, luminescence, biochemical; Potency, µM (highest dose often 115 µM), hits mostly inhibitors; actives 2.5% (n = 76,000); AID 1347043; note: nearly all actives have a fitted effect of over 65% in size
Target sequence (P08659 whole entry, looked up): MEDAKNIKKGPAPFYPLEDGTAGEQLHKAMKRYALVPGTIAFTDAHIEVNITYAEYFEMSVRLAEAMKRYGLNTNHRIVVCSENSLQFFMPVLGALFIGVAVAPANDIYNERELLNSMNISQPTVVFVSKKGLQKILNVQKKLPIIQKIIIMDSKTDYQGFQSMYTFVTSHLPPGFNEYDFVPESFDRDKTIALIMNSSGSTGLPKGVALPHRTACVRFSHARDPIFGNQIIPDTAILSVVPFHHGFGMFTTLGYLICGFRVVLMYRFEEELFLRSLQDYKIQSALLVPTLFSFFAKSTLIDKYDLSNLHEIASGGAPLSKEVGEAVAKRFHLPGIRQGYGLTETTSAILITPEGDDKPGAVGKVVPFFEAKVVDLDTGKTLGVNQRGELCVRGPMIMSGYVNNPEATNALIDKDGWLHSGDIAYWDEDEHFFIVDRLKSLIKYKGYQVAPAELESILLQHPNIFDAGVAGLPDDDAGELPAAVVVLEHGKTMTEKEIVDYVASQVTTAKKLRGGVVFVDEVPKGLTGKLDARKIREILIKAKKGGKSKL
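Luminescence read by CCD imager after adding enzyme (10nM final) to wells holding compound, titrated in qHTS. Substrates 10uM each D-luciferin and ATP; buffer 50mM Tris acetate pH 7.5, 10mM Mg acetate, Tween-20, BSA.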
HEK cytotox = kills HEK 293 cells. actives 6.6% (n = 94,000). AID 1345083. HEK 293 viability, ATP luminescence (CellTiter-Glo), 48-72 h. Potency, µM (doses to about 115 µM), for the others: top-dose activity change, negative = cytotoxicity, most hits filed as inhibitors; note: nearly all actives have a fitted effect of over 60% in size
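Pintool-delivered compounds were incubated with HEK 293 cells (250 cells/well) at 37 degree Celsius for 48 or 72 hr. ATP-dependent luminescence (CellTiter-Glo) then reported remaining viable cells.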
hNpr1 antagonist = antagonists of human natriuretic peptide receptor Npr1; HEK293 hNpr1 GloSensor cGMP, ANP-stimulated luminescence; actives 1.6% (n = 76,000); Potency, µM (top dose mostly 46.3 µM), for inactives: at the highest dose activity change, negative = inhibition, hits mostly inhibitors; AID 1347048; calls by dose curve; note: nearly all actives have a fitted effect of over 60% in size
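HEK293 cells stably expressing human Npr1 and cGMP GloSensor pGS-40F, loaded 2 h with 2% GloSensor reagent, given compound 30 min at room temperature. Luminescence read before and 20 min after 0.1 nM hNppA.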
* = called active by the depositor; i = inactive; u = inconclusive; x = no result given; [ ] = another dose, or the depositor's remark. Unless noted, calls come from the whole dose curve; as a rule, active = well fitted curve in the direction sought with a large enough effect; inconclusive = small, poorly fitted or top-dose-only effect, or another doubt; inactive = no such curve, though single readings can be large; an effect the other way counts as inactive or inconclusive. % is set by controls: 0 for no effect and ±100 for the full control effect; potency is the fitted concentration of half-maximal effect.

SMILES	GPT2 inh	3T3 cytotox	Luciferase inh	HEK cytotox	hNpr1 antagonist
Cc1nc(CN2Cc3nc(OCc4ccc(F)cc4)ccc3OCC2=O)cs1	-9%[88.5 µM]	u	i	71µM*	u
Cc1nn2c(c1-c1ccccc1N1CCCC1)N(C(=O)COc1ccccc1)CCC2	1%[88.5 µM]	u	i	71µM*	-14%[70.6 µM]
CCc1ccccc1NC(=O)Cn1c(N2CCc3ccccc3C2)nc(C)cc1=O	u	18µM*	i	u	u
O=c1cc(N2CCOCC2)oc2c(NCc3ccc(F)cc3)nccc12	-24%[88.5 µM]	25µM*	i	u	4%[70.6 µM]
CCC(C(=O)NCCn1ccn2nc(-c3cccc(OC)c3)cc2c1=O)c1ccccc1 (centres undefined)	-17%	u	14µM*	u	u
O=C(NCc1cccs1)c1nc2cccnc2n(Cc2ccccc2)c1=O	i	-30%	x	-11%	x
COc1ccc(-c2nc(C3CC3)nc3c2CCN(C(=O)c2ccccc2F)CC3)cc1	i	-24%	x	u	x
Cc1ccc2nc(-c3ccc(F)cc3)c(CN3CCCC(C(N)=O)C3)cc2c1 (centres undefined)	1%	u	u	u	-6%
CN1CCC2(C1)CN(CC1CC1)c1ccc(C(=O)Nc3ccccc3)cc12 (centres undefined)	2%[88.5 µM]	u	u	u	-1%[70.6 µM]
O=S(=O)(c1ccccc1F)N1CC(n2cnnc2-c2ccccc2)C1	i	u	x	-28%	x
COc1ccc(C(=O)N[C@H]2CO[C@H]3[C@@H]2OC[C@@H]3Nc2nccc(-c3cccc(F)c3)n2)cc1	5%	-44%	i	u	-1%
COCc1cccc(-c2ccc3ncn(-c4ccc(F)cc4F)c(=O)c3n2)c1	i	u	i	-23%[172 µM]	4%[70.6 µM]
COc1ccccc1-c1ccc2c(C(=O)N3CCC(Cc4ccccc4)CC3)nn(C)c2n1	i	u	x	79µM*	x
CC(=O)Nc1cccc(-c2ccc3c(n2)CN(Cc2ccccc2)C(=O)CO3)c1	-5%[88.5 µM]	u	i	u	0%[70.6 µM]
Cc1nn2c(c1-c1ccccc1N1CCCC1)N(C(=O)c1cc3ccccc3n1C)CCC2	i	35µM*	i	50µM*	-19%[70.6 µM]
O=C(C1CC1)N1CCN(c2nccc(Nc3ccccc3F)n2)CC1	-4%[88.5 µM]	u	x	63µM*	x
O=C(c1noc(-c2ccc(F)cc2)n1)N1CCN(c2ccccc2)CC1	i	-32%	40µM*	u	-7%
COc1cccc(-c2cc(-c3ccc(OC)nc3)c3cncn3c2)c1	i	u	i	u	-19%[70.6 µM]
O=C(N[C@H]1CO[C@H]2[C@@H]1OC[C@@H]2Nc1nccc(-c2ccc(-c3ccccc3)cc2)n1)c1ccccc1	-3%	u	i	10µM*	u
COCC(=O)NC[C@@H]1C=C(C)[C@H](Cc2nc3ccc(F)cc3[nH]2)C[C@H]1C(C)C	u	50µM*	i	u	-15%[70.6 µM]
Cn1c(=O)c2c(ncn2CC(=O)N2CCCC(Cc3nc(C4CCOCC4)no3)C2)n(C)c1=O (centres undefined)	i	-33%	i	-5%	1%
CN1CCC(CC(=O)N2CCC3(CC2)CC(CCOc2ccc(F)cc2)CCO3)CC1 (centres undefined)	1%	u	x	u	x
CN(c1ccccc1)c1cc(=O)c2ccnc(-c3cncnc3)c2o1	u	79µM*	i	-1%[172 µM]	7%[70.6 µM]
Cc1ccccc1C(=O)N1CCN(C(=O)c2nc3cccnc3n(C3CCCC3)c2=O)CC1	-5%	u	x	-3%	x
Cc1ccc(NC(=O)N2CCCC(Cn3c(C4CC4)nc4cccnc43)C2)cc1F (centres undefined)	i	u	i	u	-16%
SMILES	GPT2 inh	3T3 cytotox	Luciferase inh	HEK cytotox	hNpr1 antagonist
COc1cc(F)ccc1-c1cc(C(=O)NCc2ccnc(N)c2)c2c(c1)ncn2C	-8%[88.5 µM]	u	u	u	-13%[70.6 µM]
O=C(Nc1ccccc1)c1nc2c(o1)CCN(Cc1cccs1)CC2	5%[88.5 µM]	u	u	u	7.9µM*
COc1ccc(-c2nc(C3CC(=O)N(c4ccc(OC)c(OC)c4)C3)no2)c(OC)c1 (centres undefined)	3%	u	i	u	-24%
CN(Cc1ccccc1)C(=O)C1CCN(c2cc(C3CC(O)C3)ncn2)CC1 (centres undefined)	-3%	-38%	i	u	13µM*
O=C(C1CCCN(C(=O)C2CCCC2)C1)N1CCC(c2nc3ccncc3[nH]2)CC1 (centres undefined)	-7%	-15%	x	-9%	x
COC(=O)CNC(=O)c1cc(-c2ccsc2)c2nncn2n1	i	-27%[138 µM]	x	1%[172 µM]	x
Cc1ccccc1Cn1cc(-c2ccncc2)cc1C(=O)N(C)Cc1ccco1	i	u	i	u	-30%
Cc1ccc(NC(=O)Cn2c(C)cc3nc4n(c(=O)c32)CCCCC4)cc1Cl	i	40µM*	i	28µM*	-14%
Cc1ccc(-c2c(C(=O)NCc3ccccn3)nc3sccn23)cc1	i	u	x	79µM*	x
CC(=O)NC[C@@H]1C=C(C)[C@H](Cc2nc3ccc(F)cc3[nH]2)C[C@H]1C(C)C	2%[88.5 µM]	79µM*	i	45µM*	-15%[70.6 µM]
COc1cccc(C(O)c2nc(C(=O)Nc3nc(C)cs3)c(C)o2)c1 (centres undefined)	-6%[88.5 µM]	u	u	u	18µM*
C=C1[C@@H]2[C@H]3OC(=O)C(=C)[C@@H]3CC[C@@](C)(O)[C@@H]2C[C@@H]1O[C@@H]1O[C@H](CO)[C@@H](O)[C@H](O)[C@H]1O	2%[27.3 µM]	x	x	x	x
O=C1NC(=NC2CCCC2)C2(CCN(CC3CC3)C2)N1c1cc(F)cc(F)c1 (centres undefined)	1%	u	x	u	x
O=C(NCC1CCCCC1)c1nc2sccn2c1-c1ccccc1	i	28µM*	x	u	x
CCN1c2cc(C(=O)Nc3ccc(Oc4ccccc4)cc3)ccc2C(=O)N2CCCCC21 (centres undefined)	i	32µM*	i	u	-9%
Cc1nn(-c2ccccc2)c2c1C(C(C)C)N(C1CCCN(C(=O)Cc3ccccn3)C1)C2=O (centres undefined)	x	-30%	x	u	x
